Molecules are shown by their SMILES. “And” between values parts separate entries of the source, which are not always exact repeats. Equal entries are not always repeated. Records with an inconclusive call do not appear. A call without a number means that no potency is given here. The source made the active and inactive calls. Calls follow the shape of the dose curve; as a rule, active = well fitted curve in the direction sought with a large enough effect in the repeat runs; inconclusive = weak or mixed curves; inactive = no such curve, though single readings can be large; an effect the other way counts as inactive or inconclusive.

Cytochrome P450 2C19 (Homo sapiens), sequence (P33261 whole entry, looked up): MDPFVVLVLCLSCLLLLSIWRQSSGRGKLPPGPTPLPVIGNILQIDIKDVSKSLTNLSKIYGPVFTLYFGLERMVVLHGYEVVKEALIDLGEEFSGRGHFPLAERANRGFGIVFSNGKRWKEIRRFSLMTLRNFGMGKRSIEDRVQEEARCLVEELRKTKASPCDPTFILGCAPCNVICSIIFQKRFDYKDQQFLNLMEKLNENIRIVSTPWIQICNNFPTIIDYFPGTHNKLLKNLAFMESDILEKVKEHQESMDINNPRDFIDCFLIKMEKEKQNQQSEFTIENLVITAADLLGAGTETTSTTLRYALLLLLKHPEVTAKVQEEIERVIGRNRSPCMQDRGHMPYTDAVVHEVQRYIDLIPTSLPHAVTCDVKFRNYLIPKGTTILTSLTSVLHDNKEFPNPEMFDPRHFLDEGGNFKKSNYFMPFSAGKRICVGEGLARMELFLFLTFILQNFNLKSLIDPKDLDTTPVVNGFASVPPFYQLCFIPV

One experiment deals with Nuclear receptor subfamily 1 group I member 2 (Homo sapiens) (UniProt O75469). In words: CYP3A4 induction through human pregnane X receptor (PXR) by small molecules, qHTS assay (AID 1346984). Also: nearly all actives have a fitted effect of over 40% in size. Conditions: DPX-2 HepG2 PXR, CYP3A4-luciferin luminescence, 24 h; series mostly up to 46.1 µM. A digest of the protocol: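 DPX-2 HepG2 cells carrying a PXR response element and CYP3A4-promoter luciferase construct, treated with compounds 24 hr at 37C. Then P450-Glo CYP3A4 Luciferin-IPA substrate (3uM final) for 3 hr at 37C, One-Glo added, luminescence read.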
For orientation: In qHTS, concentration-response curves come from the screen itself.
Take `CCCCC[C@H](O)/C=C/[C@H]1[C@H](O)CC(=O)[C@@H]1C/C=C\CCCC(=O)O`: the Potency result was “inactive”.
For the compound `COc1ccc(CCN(C)CCCN2CCc3cc(OC)c(OC)cc3CC2=O)cc1OC`, the Potency result is “inactive”.
Regarding `CCCCCCCCCCCC(=O)OCC(O)CO` (stereo not given), the Potency entry is “inactive”.
For `CC(=O)Oc1cccc(O)c1`, the Potency entry was “inactive”.
For the compound `Cc1ccc(S(=O)(=O)NC(=O)NC2CCCCC2)cc1`, the Potency entry was “inactive”.
Turning to `COc1ccc(/C=C/C(=O)c2ccc(OC)cc2OC)cc1`, the Potency entry was “inactive”.

The target is the same in the next experiment. The experiment in a line: Human pregnane X receptor (PXR) activation by small molecules, qHTS assay (AID 1346985). Also: nearly all actives have a fitted effect of over 40% in size. Also: potency is read from the fitted curve at half-maximal effect. Conditions: DPX-2 HepG2 CYP3A4-luciferase, 24 h; series mostly up to 38.3 µM. A digest of the protocol: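 DPX-2 cells (HepG2 co-transfected with a PXR response element and a CYP3A4-promoter luciferase construct) were seeded at 2,000 per well, rested 5 hr at 37C, then exposed to DMSO-dissolved compounds for 24 hr. Activation was read as luciferase luminescence.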
Consider `CCCCC[C@H](O)/C=C/[C@H]1[C@H](O)CC(=O)[C@@H]1C/C=C\CCCC(=O)O`, for which the Potency result was “inactive”.
With `COc1ccc(CCN(C)CCCN2CCc3cc(OC)c(OC)cc3CC2=O)cc1OC`, the Potency result is “inactive”.
Turning to `CCCCCCCCCCCC(=O)OCC(O)CO` (stereo not given), the Potency entry is “inactive”.
On to `CC(=O)Oc1cccc(O)c1`, for which the Potency entry is “inactive”.
As to `Cc1ccc(S(=O)(=O)NC(=O)NC2CCCCC2)cc1`, the Potency result is “inactive”.
As for `COc1ccc(/C=C/C(=O)c2ccc(OC)cc2OC)cc1`, the Potency was 22.4 µM (active).

The target of the next experiment is Cytochrome P450 2D6 (Homo sapiens) (UniProt P10635). The experiment in a line: Cytochrome P450 Family 2 Subfamily D Member 6 (CYP2D6) small molecule antagonists: luciferase reporter qHTS assay (AID 1671196). Also: nearly all actives have a fitted effect of over 50% in size. Also: potency is read from the fitted curve at half-maximal effect. Conditions: P450-Glo CYP2D6 enzyme assay, luciferin luminescence, 1 h; series mostly up to 115 µM. The method in brief: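 Cell-free P450-Glo system: CYP2D6 with proluciferin substrate was pre-incubated with compound for 10 min, then reacted with NADPH regeneration for 1 h at room temperature. Luciferin product was detected after 20 min, and data were reported as relative luminescence units.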
Cytochrome P450 2D6 (Homo sapiens), sequence (P10635 whole entry, looked up): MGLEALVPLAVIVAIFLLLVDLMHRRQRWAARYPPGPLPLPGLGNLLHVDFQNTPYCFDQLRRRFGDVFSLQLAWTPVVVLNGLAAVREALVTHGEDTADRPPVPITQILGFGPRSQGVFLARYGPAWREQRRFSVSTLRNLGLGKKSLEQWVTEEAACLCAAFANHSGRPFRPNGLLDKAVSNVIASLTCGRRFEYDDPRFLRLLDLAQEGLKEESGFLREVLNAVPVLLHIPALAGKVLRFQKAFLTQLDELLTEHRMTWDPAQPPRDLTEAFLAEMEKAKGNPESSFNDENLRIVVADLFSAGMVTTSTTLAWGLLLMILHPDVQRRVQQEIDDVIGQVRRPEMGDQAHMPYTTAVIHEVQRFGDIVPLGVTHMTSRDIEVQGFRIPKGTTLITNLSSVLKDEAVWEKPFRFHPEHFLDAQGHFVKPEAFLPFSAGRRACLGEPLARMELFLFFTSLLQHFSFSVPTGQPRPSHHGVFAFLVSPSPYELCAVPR
(In a reporter assay the amount or activity of a reporter protein is the signal.)
Turning to `Cc1ccc(Nc2c(F)cccc2Cl)c(CC(=O)O)c1`, the Potency result is “inactive”.
On to `C=C(C)C(=O)OCCC(F)(F)C(F)(F)C(F)(F)C(F)(F)C(F)(F)C(F)(F)F`, for which the Potency result is “inactive”.
With `CC(C)OC(=O)c1ccccc1C(=O)OC(C)C`, the Potency result is “inactive”.
The same measure, in the same setting: the figure for `Cc1cc(CCC(=O)OCCOCCOCCOC(=O)CCc2cc(C)c(O)c(C(C)(C)C)c2)cc(C(C)(C)C)c1O` is 9.78 µM (active); for `O=c1[nH][nH]c(=O)c2cc([N+](=O)[O-])ccc12` it is “inactive”; for `COc1ccc2nc(S(=O)Cc3ncc(C)c(OC)c3C)[nH]c2c1` (stereo not given) it is 5.57 µM (active) and 17.4 µM (active).
`CC(=O)OCC1=C(C(=O)O)N2C(=O)[C@@H](NC(=O)CSc3ccncc3)[C@H]2SC1`: the Potency is 11 µM (active).
With `CSSc1ccoc1C`, the Potency entry is “inactive”.
For the compound `CCC(CO)(CO)CO`, the Potency entry was “inactive”.
Take `CC1CCc2nccnc21` (stereo not given): the Potency result is “inactive”.
For `CCCCC[C@H](O)/C=C/[C@H]1[C@H](O)CC(=O)[C@@H]1C/C=C\CCCC(=O)O`, the Potency result was “inactive”.
Take `COc1ccc(CCN(C)CCCN2CCc3cc(OC)c(OC)cc3CC2=O)cc1OC`: the Potency entry is “inactive”.
For the compound `Cc1ccc(NC(=O)N(C)C)cc1NC(=O)N(C)C`, the Potency entry was “inactive”.
As to `CC(C(=O)O)c1ccc(C(=O)c2cccs2)cc1` (stereo not given), the Potency entry was “inactive”.
For the compound `O=C(CCS)OCC(COC(=O)CCS)(COC(=O)CCS)COC(=O)CCS`, the Potency result was “inactive”.
As to `CC1=CC[C@@]23C[C@@H]1C(C)(C)[C@@H]2CC[C@H]3C`, the Potency entry is “inactive”.
For `CC(=O)Oc1cccc(O)c1`, the Potency entry was “inactive”.
The same measure, in the same setting: the entry for `Nc1ccc(NC(=O)c2ccc(N)cc2)cc1` is “inactive”; for `Cc1ccc(S(=O)(=O)NC(=O)NC2CCCCC2)cc1` it is “inactive”.
`O=[N+]([O-])c1ccc2ncccc2c1`: the Potency is 31.8 µM (active).
In the case of `FC(F)(F)C(F)(F)C(F)(F)C(F)(F)CCI`, the Potency entry was “inactive”.
Turning to `CCC1CCC(CCC(=O)O)C1` (stereo not given), the Potency entry was “inactive”.

In the next experiment the target is Cytochrome P450 2C19 (Homo sapiens) (UniProt P33261). The experiment in a line: Cytochrome P450 Family 2 Subfamily C Member 19 (CYP2C19) small molecule antagonists: luciferase reporter qHTS assay (AID 1671197). Also: nearly all actives have a fitted effect of over 65% in size. Also: potency is read from the fitted curve at half-maximal effect. Conditions: P450-Glo CYP2C19 enzyme, luciferin luminescence, 1 h; series mostly up to 115 µM. A digest of the protocol:
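Luminescent readout of CYP2C19 activity: luciferin product detected 20 min after adding detection reagent. Before that, compound and enzyme-substrate mix preincubated 10 min at room temperature; NADPH-regenerating system started a 1 h, 37C reaction. Ketoconazole as positive control.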
Regarding `Cc1ccc(Nc2c(F)cccc2Cl)c(CC(=O)O)c1`, the Potency is 8.71 µM (active).
`C=C(C)C(=O)OCCC(F)(F)C(F)(F)C(F)(F)C(F)(F)C(F)(F)C(F)(F)F`: the Potency result is “inactive”.
Take `C=C(C)c1ccccc1`: the Potency entry is “inactive”.
As for `CC(C)OC(=O)c1ccccc1C(=O)OC(C)C`, the Potency is 79.6 µM (active).
`Cc1cc(CCC(=O)OCCOCCOCCOC(=O)CCc2cc(C)c(O)c(C(C)(C)C)c2)cc(C(C)(C)C)c1O`: the Potency is 2.76 µM (active).
As for `Cc1cc(CCCOc2c(C)cc(-c3noc(C(F)(F)F)n3)cc2C)on1`, the Potency is 21.9 µM (active).
Still for that read-out and setting: the entry for `O=c1[nH][nH]c(=O)c2cc([N+](=O)[O-])ccc12` is “inactive”; for `CCOC(=O)N1CCC(Nc2ccc(Cl)cc2N)CC1` it is 4.36 µM (active).
In the case of `O=C1OC[C@H](Cc2cccc(O)c2)[C@H]1Cc1cccc(O)c1`, the Potency was 4.8 µM (active).
Turning to `COc1ccc2nc(S(=O)Cc3ncc(C)c(OC)c3C)[nH]c2c1` (stereo not given), the Potency is 5.57 µM (active) and 11 µM (active).
On to `CSSc1ccoc1C`, for which the Potency entry is “inactive”.
For the compound `CCCCCCCC/C=C\CCCCCCCC(=O)OCCO`, the Potency is 52.9 µM (active).
In the case of `CCC(CO)(CO)CO`, the Potency result was “inactive”.
Consider `CC1CCc2nccnc21` (stereo not given), for which the Potency result was “inactive”.
`CCCCC[C@H](O)/C=C/[C@H]1[C@H](O)CC(=O)[C@@H]1C/C=C\CCCC(=O)O`: the Potency result was “inactive”.
Consider `C[C@H](CS)C(=O)N1CCC[C@H]1C(=O)O`, for which the Potency was 21.9 µM (active).
Consider `COc1ccc(CCN(C)CCCN2CCc3cc(OC)c(OC)cc3CC2=O)cc1OC`, for which the Potency result was “inactive”.
Turning to `CC(CN(CCN(CC(C)OCCO)CC(C)OCCO)CC(C)OCCO)OCCO` (stereo not given), the Potency was 86.1 µM (active).
For the compound `CC(C)COC(=O)COc1cc(Cl)c(Cl)cc1Cl`, the Potency is 8.91 µM (active).
On to `Cc1ccc(NC(=O)N(C)C)cc1NC(=O)N(C)C`, for which the Potency result is “inactive”.
In the case of `CCCCCCCCCCCC(=O)OCC(O)CO` (stereo not given), the Potency is 79.6 µM (active).
In the case of `O=C(CCS)OCC(COC(=O)CCS)(COC(=O)CCS)COC(=O)CCS`, the Potency was 15.9 µM (active).
As for `CC(=O)Oc1cccc(O)c1`, the Potency entry was “inactive”.
On to `Cc1cccc2sc(N)nc12`, for which the Potency was 22.7 µM (active).
As to `Cc1ccc(S(=O)(=O)NC(=O)NC2CCCCC2)cc1`, the Potency entry was “inactive”.
Still for that read-out and setting: the figure for `COc1ccc(-c2cc(=S)ss2)cc1` is 9.77 µM (active).
Take `OCC(CO)n1cnc(-c2ccc(F)cc2)c1-c1ccnc(Oc2ccccc2)n1`: the Potency is 31.7 µM (active).
For `O=[N+]([O-])c1ccc2ncccc2c1`, the Potency is 40 µM (active).
As to `FC(F)(F)C(F)(F)C(F)(F)C(F)(F)CCI`, the Potency entry is “inactive”.
As for `COc1ccc(/C=C/C(=O)c2ccc(OC)cc2OC)cc1`, the Potency was 3.89 µM (active).
Regarding `CCC1CCC(CCC(=O)O)C1` (stereo not given), the Potency is 40.8 µM (active).

The record behind these values is PubChem BioAssay (Tox21).
